In the library only some 2.8% were active in any assay of this set; here they are far more common.
POLH inh = blocks human DNA polymerase eta activity; Q9Y253; recombinant Pol eta, fluorescent DNA replication assay; Potency, µM (highest dose often 114 µM), for inactives: at the highest dose activity change, negative = inhibition, most hits filed as inhibitors; hit rate 1.2% among 390,000; AID 588591; note: potency is the fitted concentration of half-maximal effect; % is set by controls: 0 for no effect and ±100 for the full control effect
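Fluorescent replication assay: 50 nM final substrate added after a 15 min room-temperature compound preincubation with 10 nM enzyme. Signal taken at 0 min and again at 10 min.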
Pol kappa inh = blocks human DNA polymerase kappa activity | Q9UBT6 | purified Pol kappa, fluorescent DNA synthesis assay, 10 min | Potency, µM (doses to about 107 µM), for the others: at the top dose activity, negative = inhibition, hits mostly inhibitors | hit rate 0.53% among 400,000 | AID 588579; note: potency is the fitted concentration of half-maximal effect; % is set by controls: 0 for no effect and ±100 for the full control effect
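10 nM Pol kappa preincubated 15 min at room temperature with compounds, then reaction started with substrate at 50 nM final. Fluorescence read kinetically at 0 and 10 min; buffer-only wells served as negative control.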
WRN helicase inh = blocks human WRN helicase | Q14191 | WRN helicase unwinding, fluorescent forked duplex, kinetic | AID 651768 | hit rate 0.46% among 360,000 | Potency, µM (top dose mostly 114 µM), for the others: top-dose activity change, negative = inhibition, most hits filed as inhibitors; note: potency is the fitted concentration of half-maximal effect; % is set by controls: 0 for no effect and ±100 for the full control effect; nearly all actives have a fitted effect of over 55% in size
Target sequence (Q14191 whole entry, looked up): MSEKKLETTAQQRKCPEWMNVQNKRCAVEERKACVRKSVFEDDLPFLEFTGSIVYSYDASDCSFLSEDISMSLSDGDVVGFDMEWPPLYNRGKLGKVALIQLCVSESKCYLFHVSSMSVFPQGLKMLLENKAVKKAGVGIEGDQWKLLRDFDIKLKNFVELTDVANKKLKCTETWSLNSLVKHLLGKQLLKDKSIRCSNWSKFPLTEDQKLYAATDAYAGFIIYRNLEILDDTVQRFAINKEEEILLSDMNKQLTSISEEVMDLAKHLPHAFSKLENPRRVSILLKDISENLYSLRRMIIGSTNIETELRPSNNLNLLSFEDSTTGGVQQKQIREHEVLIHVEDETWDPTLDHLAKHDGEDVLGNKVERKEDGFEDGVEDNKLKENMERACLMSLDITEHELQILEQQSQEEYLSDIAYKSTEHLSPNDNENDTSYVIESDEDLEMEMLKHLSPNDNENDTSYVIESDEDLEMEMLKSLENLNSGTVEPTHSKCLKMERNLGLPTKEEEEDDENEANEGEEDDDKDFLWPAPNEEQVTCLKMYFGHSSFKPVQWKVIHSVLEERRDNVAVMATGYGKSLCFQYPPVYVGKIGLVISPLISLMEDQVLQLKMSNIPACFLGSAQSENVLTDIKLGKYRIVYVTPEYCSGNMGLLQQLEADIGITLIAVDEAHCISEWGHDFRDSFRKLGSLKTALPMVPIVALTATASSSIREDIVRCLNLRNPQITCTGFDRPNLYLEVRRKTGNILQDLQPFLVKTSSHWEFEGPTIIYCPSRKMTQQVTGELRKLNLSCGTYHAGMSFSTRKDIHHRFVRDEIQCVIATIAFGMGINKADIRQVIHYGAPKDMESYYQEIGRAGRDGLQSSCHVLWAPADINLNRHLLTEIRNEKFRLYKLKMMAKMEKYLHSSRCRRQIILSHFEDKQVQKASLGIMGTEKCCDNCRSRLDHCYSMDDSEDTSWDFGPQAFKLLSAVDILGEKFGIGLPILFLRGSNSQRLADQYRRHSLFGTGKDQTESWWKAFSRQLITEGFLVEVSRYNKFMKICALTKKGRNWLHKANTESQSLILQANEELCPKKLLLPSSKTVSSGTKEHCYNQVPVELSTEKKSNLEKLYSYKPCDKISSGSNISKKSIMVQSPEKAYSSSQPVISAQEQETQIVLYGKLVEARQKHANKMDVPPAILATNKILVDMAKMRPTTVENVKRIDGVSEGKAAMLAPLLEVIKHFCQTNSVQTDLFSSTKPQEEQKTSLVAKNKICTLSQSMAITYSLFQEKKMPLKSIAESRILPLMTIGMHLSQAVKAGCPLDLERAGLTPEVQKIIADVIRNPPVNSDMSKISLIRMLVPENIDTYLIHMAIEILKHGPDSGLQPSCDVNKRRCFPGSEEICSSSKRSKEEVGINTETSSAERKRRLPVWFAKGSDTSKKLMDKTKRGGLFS
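Kinetic red-fluorescence monitoring (525/598 nm) tracks WRN helicase activity after 100 nM fluorophore-quencher forked duplex and 2 mM ATP are added to 20 nM enzyme pretreated 15 min at room temperature with compound.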
Pol iota inh = inhibitors of human DNA polymerase iota; hit rate 1% among 390,000; AID 588590; Pol iota fluorescent replication assay, 10 min; Potency, µM (doses to about 115 µM), for inactives: at the top dose activity, negative = inhibition, usual class: inhibitors; note: potency is the fitted concentration of half-maximal effect
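Pol iota at 10 nM preincubated 15 min with compounds at room temperature; reaction started with fluorescent substrate, 50 nM final. Fluorescence read kinetically at 0 and 10 min; buffer-only wells as negative control.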
PI5P4K alpha inh = PI5P4K alpha (human) kinase inhibition | PI5P4Kalpha enzyme, ADP-Glo luminescence, 60 min; hits give low values | hit rate 1.2% among 330,000 | max response, % | AID 652105; active = max response of -50% or lower; inconclusive = between -30% and -50%; inactive = -30% or higher; note: value at the top dose of about 77 µM; % is set by controls: 0 for no effect and ±100 for the full control effect
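Reactions run in 0.038 M HEPES pH 7.4, 0.28 mM EGTA, 0.1% CHAPS and 5% DMSO, with PI5P4Kalpha, substrate, compound and 5 microM ATP final, one hour at room temperature. Readout is ADP-Glo luminescence.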
Pol beta inh = DNA polymerase beta (human) inhibition; Pol beta primer extension/strand displacement, fluorescence kinetic; Potency, µM (series often up to 114 µM), for the others: top-dose activity change, negative = inhibition, usual class: inhibitors; hit rate 1.3% among 340,000; note: potency is the fitted concentration of half-maximal effect; % is set by controls: 0 for no effect and ±100 for the full control effect
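Kinetic readout of DNA synthesis with strand displacement by Pol beta. Compound and 10 nM enzyme sit 15 min at room temperature; 50 nM substrate starts the reaction, read immediately and at 10 min.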
Active calls of the source: *; u = inconclusive; x = not tested or not shown; [ ] = another dose, or the depositor's remark. Unless noted, calls come from the whole dose curve; as a rule, active = well fitted curve in the direction sought with a large enough effect; inconclusive = small, poorly fitted or top-dose-only effect, or another doubt; inactive = no such curve, though single readings can be large; an effect the other way counts as inactive or inconclusive.

SMILES	POLH inh	Pol kappa inh	WRN helicase inh	Pol iota inh	PI5P4K alpha inh	Pol beta inh
O=c1cc(-c2ccc(O)cc2)oc2c1ccc1ccccc12	56µM*	11%	-30%	-18%	3	x
COc1ccccc1-c1ccc(SCC(=O)NCCc2ccccc2)nn1	-22%	10%	3%	167%	10	24%
COc1ccc(/C=N/NC(=O)c2[nH]nc3c2CCc2ccccc2-3)cc1OC	u	u	-15%	-52%	-19	11µM*
CCOc1ccccc1-n1nnnc1SCC(=O)NC(=O)NCc1ccco1	u	u	-15%[57.1 µM]	u	x	22µM*
Cc1ccc(/C=C/C(=O)NCC2COc3ccccc3O2)o1 (centres undefined)	-14%	-8%	-33%[57.1 µM]	35%	-70*	80%
COc1cc(C2Nc3cccc4cccc(c34)N2)ccc1O	u	-16%	-26%	119%	-27	-25%
CCC(=O)N1CCc2cc(S(=O)(=O)NCCC(=O)Nc3cccc(SC)c3)ccc21	-24%	-5%	x	3%	x	1%
CC/C(C)=N/Nc1nc2c(c(=O)[nH]c(=O)n2C)n1Cc1ccccc1	u	-36%	-3%[11.6 µM]	16µM*	-25	u
COc1ccc(-c2cc(=O)oc3cc(OC(C)C(=O)O)ccc23)cc1 (centres undefined)	1%	3%	-16%	-7%	x	20%
Cc1ccc(NC(=S)NNc2ccc([N+](=O)[O-])cc2S(=O)(=O)Nc2ccccc2C(=O)O)cc1C	28µM*	-25%	u	-11%	-73*	u
CCC(C)NC(=O)Nc1ccc(Br)cc1 (centres undefined)	-20%	1%	-7%	14%	-8	-1%
CCOC(=O)c1cc(S(=O)(=O)NCc2cccc(Cl)c2)[nH]n1	-17%	-11%[60.1 µM]	x	-11%	x	-3%
COc1cc(/C=C2\SC(=S)N(NC(=O)c3ccncc3)C2=O)ccc1O	u	-29%	50µM*	22µM*	-19	-6%
O=c1c2ccccc2n(Cc2ccccc2F)c(=O)n1-c1cccc(F)c1	-12%	13%	x	-3%	x	7%
Cc1cccc(NC(=O)CSc2ccc(-c3ccco3)nn2)c1C	5%	u	u	13µM*	-2	u
O=C(O)/C=C\C(=O)Nc1cc(O)ccc1[N+](=O)[O-]	-10%	-13%	-6%	-20%	-75*	3%
Fc1ccc(COc2cccc3cccnc23)cc1	-7%	4%	4%	82%	3	15%
CC(C)C1Nc2ccc(S(N)(=O)=O)cc2C2C=CCC21 (centres undefined)	10%	-11%	0%	u	u	-5%
CCn1nc(C)c(CCN(C)C(=O)Nc2cc(OC)c(OC)c(OC)c2)c1C	-12%	2%[60.1 µM]	x	18%	x	2%
O=C(O)c1cc(-c2ccco2)nc2ccccc12	7.1µM*	28µM*	u	13µM*	-28	18µM*
CCOc1cccc2sc(N(Cc3cccnc3)C(=O)c3ccc(C#N)cc3)nc12	-22%	-11%[60.1 µM]	x	10%	x	-9%
Cc1cc(C)n2nc(CNC(=O)c3cccc(N(C)C)c3)nc2n1	-13%	-1%	x	8%	x	-1%
Cc1c(CCC(=O)O)c(=O)oc2cc(OCc3cccc(F)c3)ccc12	-1%	0%	-14%	30%	2	12%
Cc1ccc(Cl)cc1NC(=O)Cn1c(=O)cc(C)c2c(C)nn(C)c21	-20%	4%	x	24%	x	5%
CCNc1ccc(Br)cc(C(=O)/C=C/c2ccccc2Cl)c1=O	79µM*	u	u	u	x	x
CCCn1c(=N)c(C(=O)NC(C)c2ccccc2)cc2c(=O)n3ccccc3nc21 (centres undefined)	-8%	-3%[60.1 µM]	x	4%	x	u
CCOC(=O)CSC1=C(C#N)C(=O)NC(c2ccc(OC)c(OC)c2)S1 (centres undefined)	3%	-12%	-12%	u	-72*	18%
Cc1ccc2nc(N3C(=O)C(O)=C(C(=O)c4ccc(C)o4)C3c3cccc(O)c3)sc2c1 (centres undefined)	-19%	-4%	u	u	-58*	u
